The text below walks through data of PubChem BioAssay.

Assay [1] is described as follows: liver-stage malaria parasite growth inhibition, primary screen, cell-based, HepG2, luciferase luminescence, HepG2 viability (AID 624349; in the data active = parasite load remaining mostly below about 12%, no sharp cut-off; inactive = mostly above about 10%;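 also: 100% = mean of DMSO negative control wells on the same plate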). The following applies: P. berghei liver stage in HepG2, luciferase luminescence, concentration not given here; parasite load remaining: stronger effect = lower value; viability: measured here: HepG2 viability without parasites.
Assay [2] relates to Hepatitis C virus NS3 helicase. The experiment in a line: HCV NS3 helicase inhibitors, primary screen, biochemical, fluorescence polarization, LOPAC1280 library (AID 687035; in the data active = inhibition above about 37%). To be noted: Purified HCV NS3 helicase, Cy5-dT15 ssDNA binding fluorescence polarization; stronger effect = higher value; concentration not given here.
Assay [3] can be described thus: Cy5 fluorescence quenching or enhancement artefacts, artefact control for HCV NS3 helicase inhibitor project, biochemical, LOPAC1280 (AID 687037; call rule not given here). To be noted: Cy5-DNA-NS3h complex fluorescence interference counterscreen.
The nature of assay [4]: stimulators of nuclear beta-catenin in C2C12, primary screen, imaging, WNT3A-conditioned medium, mouse C2C12, NPC library (AID 1117326; in the data active = nuclear beta-catenin stimulation mostly above about 4.2%, no sharp cut-off; inactive = mostly below about 10%). To be noted: stronger effect = higher value.
A short description of assay [5]: stimulators of insulin release from INS-1E, primary screen, cell-based, 5 mM glucose, NPC library (AID 1117329;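 active = compound raises insulin release from rat beta cells at 5 mM glucose, no numeric limit stated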). The following applies: rat INS-1E insulin secretion, at 10 µM, stronger effect = higher value.
The nature of assay [6]: growth inhibition of GSK3B-pretreated HCT116 cells – cell-based, CellTiter-Glo, 0.2 to 20 µM (AID 1117336;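 active = compounds lowering colon cancer cell viability after pretreatment blocking the GSK3B kinase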). To be noted: HCT116 viability after GSK3B inhibitor, at 20 µM, stronger effect = higher value.
Assay [7] can be described thus: inhibition of endothelial tube formation, primary screen, imaging, VEGF stimulated, CD31 staining, tube area, NPC library (AID 1117340;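 active = compound that reduces growth-factor-driven endothelial tube area in a mixed cell culture, no cutoff stated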). To be noted: VEGF-stimulated ADSC/ECFC co-culture, at 10 µM, stronger effect = higher value.
Assay [8] in a line: glucagon-like peptide 1 release enhancers, primary assay, NCI-H716 cell line, NPC library (AID 1117341;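 active = compound raises GLP1 secretion from the human gut endocrine cells, with no numeric limit stated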). To be noted: NCI-H716 cells, at 10 µM, stronger effect = higher value.
Assay [9] can be described thus: HCT116 colon cancer cell growth inhibition, primary screen, CellTiter-Glo luminescence, NPC library (AID 1117342;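 active = compounds that lower survival of HCT116 colon cancer cells in the luminescence readout, no numeric limit stated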). To be noted: at 20 µM (top of the series).
The nature of assay [10]: CellTiter-Glo luminescent readout of SW480 viability loss, NPC library primary (AID 1117343;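 active = compounds that lower viability of the colon cancer cells in the luminescence readout, with no numeric limit stated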). To be noted: CellTiter-Glo luminescence; at 20 µM (top of the series) unless noted.
The nature of assay [11]: decreased DLD-1 cellular survival, CellTiter-Glo luminescent readout, NPC compound collection, primary HTS (AID 1117346;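 active = compounds that lower survival of DLD-1 colon cancer cells in the luminescence readout, no cutoff given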). To be noted: DLD-1 viability, CellTiter-Glo luminescence; at 20 µM (top of the series).
Assay [12] can be described thus: sensitizers of A549 cells to miR-34 induction, primary screen, imaging, A549 dox-inducible miR-34, nuclei and caspase counts (AID 1347080). To be noted: A549 miR-34 inducible, Hoechst nuclei count, 48 h.
The nature of assay [13]: phospholipid biosynthesis inhibitors in animal cells, primary screen, cell-based, LOPAC library, screen 4 (AID 1347384; call rule not given here). The following applies: phospholipid biosynthesis inhibition screen, at 10 µM.
The nature of assay [14]: survival rescue of mitochondrial mutant cells in low glucose, primary screen, MELAS cybrids, Rieske KO mouse fibroblasts, CellTiter-Glo (AID 1508586;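 active = mean z-score across replicates of 1.96 or higher in either the MELAS or the Rieske mutant cell line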;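 also: z relative to plate mean and SD of compound and empty wells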).
A short description of assay [15]: viability rescue of complex I mutant cybrids, primary screen, cell-based, galactose medium, ATP luminescence (AID 1645843;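 active = z-score of at least 1.8 in each of two replicates, scored against plate mean and spread of sample wells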;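 also: positive z means more ATP and so rescue of galactose-driven cybrid death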). The following applies: complex I mutant cybrid cells, 72 h, stronger effect = higher value.
Assay [16] in a line: growth inhibition of DIPG glioma cells, dose response, cell-based, JHH-DIPG-1, MIPE4.0, CellTiter-Glo, qHTS (AID 1347062; cut-off not given, nearly all actives have AC50 up to about 27 µM). The following applies: JHH-DIPG-1 viability, CellTiter-Glo ATP luminescence.
Assay [17] in a line: SU-DIPG-VI glioma cell viability, MIPE4.0 library, CellTiter-Glo luminescence, qHTS (AID 1347066; cut-off not given, nearly all actives have AC50 up to about 30 µM;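 also: cells exposed to compound for 48 hours before readout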). The following applies: CellTiter-Glo ATP luminescence.
Assay [18] has as its target NAD(+) hydrolase SARM1 (Homo sapiens) (UniProt Q6SZW1). The experiment in a line: SARM1 TIR NADase inhibitors, cell lysate, NAD-Glo luminescence (AID 1508614;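 active = compound whose remaining NAD level is above about 45 nM, limit read from the data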;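 also: higher remaining NAD means stronger inhibition of SARM1 NADase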). To be noted: SAM-TIR HEK293T lysate NADase, at 1 µM, stronger effect = higher value.
Assay [19] can be described thus: growth inhibition of DIPG glioma cells, dose response, cell-based, SU-DIPG-IV, MIPE4.0, CellTiter-Glo, qHTS (AID 1347063; cut-off not given, nearly all actives have AC50 up to about 30 µM;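 also: compound exposure lasted 48 hours before the viability readout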). To be noted: SU-DIPG-IV viability, CellTiter-Glo ATP luminescence.
[20] abbreviates: stronger effect = lower value, cell number ratio, induced over uninduced.
[21] abbreviates: measured here: relative caspase fold change +Dox/-Dox.
The mark [22] stands for this setting: measured here: total cells with miR-34 induction, stronger effect = lower value.
The mark [23] stands for this setting: measured here: total cells without miR-34 induction.
Setting [24] is: MELAS cybrid survival, CellTiter-Glo 48 h, stronger effect = higher value.
[25] abbreviates: Rieske KO mouse fibroblast survival, CellTiter-Glo 72 h.

SMILES strings stand for the structures. Where “and” joins values, the source holds several entries; their conditions need not be identical. Equal values may be shown once. Inconclusive results are not listed. Calls of active or inactive are those of the source.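 The calls were made as follows, unless noted: active = compounds whose cell count with miR-34 switched on is under 0.7 times the count with it off; inactive = the rest.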

NAD(+) hydrolase SARM1 (Homo sapiens), sequence (Q6SZW1 whole entry, looked up): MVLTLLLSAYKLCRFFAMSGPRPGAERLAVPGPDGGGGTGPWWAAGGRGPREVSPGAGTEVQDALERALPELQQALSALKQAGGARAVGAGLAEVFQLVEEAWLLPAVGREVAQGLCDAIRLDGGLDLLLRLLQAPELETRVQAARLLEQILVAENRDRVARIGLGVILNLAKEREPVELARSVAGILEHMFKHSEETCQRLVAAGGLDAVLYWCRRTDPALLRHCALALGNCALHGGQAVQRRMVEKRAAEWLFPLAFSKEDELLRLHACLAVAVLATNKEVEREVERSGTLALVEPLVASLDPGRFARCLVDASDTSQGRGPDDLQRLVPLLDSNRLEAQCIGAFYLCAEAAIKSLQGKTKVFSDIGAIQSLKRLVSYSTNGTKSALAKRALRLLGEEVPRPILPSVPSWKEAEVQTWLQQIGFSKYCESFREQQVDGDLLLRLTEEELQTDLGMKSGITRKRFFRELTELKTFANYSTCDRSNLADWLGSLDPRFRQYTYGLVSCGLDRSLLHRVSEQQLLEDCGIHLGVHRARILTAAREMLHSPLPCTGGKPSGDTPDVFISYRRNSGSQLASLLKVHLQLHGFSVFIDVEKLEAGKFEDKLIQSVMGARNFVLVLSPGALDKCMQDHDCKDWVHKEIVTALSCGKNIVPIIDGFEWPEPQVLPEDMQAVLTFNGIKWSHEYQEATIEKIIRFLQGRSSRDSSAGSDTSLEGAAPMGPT

`CC1=C(C)C(=O)C(CCCCC#CCCCC#CCO)=C(C)C1=O`: in [1], the parasite load remaining is 55.8% (inactive). Moreover, the viability in [1] is 216%. For the same compound, the inhibition in assay [2] is -2% (inactive). In assay [3], the fluorescence ratio (interference) is 1 (inactive). Besides, the nuclear beta-catenin stimulation in assay [4] (at 10 µM) was 2.7% (inactive); in assay [4] (stimulation, at 2 µM) it was -0.7%. The insulin secretion stimulation in assay [5] was 2.7% (inactive). In addition, the viability decrease in assay [6] is 96% (active). Further, the tube area decrease in assay [7] is 16% (inactive). The GLP1 secretion stimulation in assay [8] is 5% (inactive). Moreover, the inhibition of viability in assay [9] is 87.4% (active). The viability decrease (inhibition) in [10] was 126% (active); in [11], 54.6% (active). Moreover, the fold change in [12] (setting [20]) is 1.02 (inactive) and 0.926 (inactive) and 0.838 (inactive); in assay [12] (setting [21]) it was 1.5 and 0.952 and 1.53. In addition, the cell count in assay [12] (setting [22]) is 8160 and 3040 and 7890; in [12] (setting [23]), 7960 and 3280 and 9410. The result in assay [13] was inactive. In addition, the z-score was 0.195 (inactive) in assay [14] (setting [24]); -1.24 in assay [14] (setting [25]); -1.52 (inactive) and -1.61 (inactive) in assay [15].

Regarding `O=c1[nH]c(=O)n([C@H]2C[C@H](O)[C@@H](CO)O2)cc1C(F)(F)F`, the nuclear beta-catenin stimulation in assay [4] (at 10 µM) is 44.5% (active); in [4] (stimulation, at 2 µM), 39%. The insulin secretion stimulation in assay [5] is 1.1% (inactive). Besides, the viability decrease in assay [6] was 84.6% (active). The tube area decrease in assay [7] was 99.5% (active). In addition, the GLP1 secretion stimulation in [8] is -3.2% (inactive). Further, in assay [9], the inhibition of viability was 84% (active). The viability decrease (inhibition) in assay [10] was 98.1% (active); in assay [11], 41.5% (active). Moreover, the compound was classed as inactive in assay [16] and in [17]. Besides, the z-score in [14] (setting [24]) was 0.972 (inactive); in [14] (setting [25]), 1.84. For the same compound, in assay [18], the remaining NAD is 10 nM (inactive).

`Cc1ccc(-c2ncc(Cl)cc2-c2ccc(S(C)(=O)=O)cc2)cn1`: the parasite load remaining in assay [1] is 30% (inactive). For the same compound, the viability in [1] was 120%. Further, the nuclear beta-catenin stimulation is 10.8% (inactive) in [4] (at 10 µM) and 8.4% in [4] (stimulation, at 2 µM). Also, in assay [5], the insulin secretion stimulation is 2.3% (inactive). Moreover, the viability decrease in [6] is 27.3% (inactive). Besides, the tube area decrease in [7] is -22.7% (inactive). In addition, the GLP1 secretion stimulation in assay [8] is 0.5% (inactive). The inhibition of viability in assay [9] was -14.5% (active). Besides, the viability decrease (inhibition) was 5.7% (inactive) in assay [10] and 12.4% (inactive) in [11]. In addition, the fold change is 0.833 (inactive) in assay [12] (setting [20]) and 0.95 in assay [12] (setting [21]). Also, the cell count in [12] (setting [22]) worked out at 8800; in [12] (setting [23]), 10600. Besides, the z-score in assay [14] (setting [24]) is -0.283 (inactive) and 0.00989 (inactive); in assay [14] (setting [25]) it was 0.187 and -0.33; in assay [15] it was 1.08 (inactive).

With `C=CCc1cc(OC)c(O)c(C(=O)NCCO)c1`, the nuclear beta-catenin stimulation in assay [4] (at 10 µM) was 1.7% (inactive); in [4] (stimulation, at 2 µM), 2.4%. The insulin secretion stimulation in assay [5] is -0.7% (inactive). In assay [6], the viability decrease is -4.9% (inactive). Besides, the tube area decrease in assay [7] is 4.3% (inactive). The GLP1 secretion stimulation in assay [8] was 0.4% (inactive). The inhibition of viability in assay [9] was -7.7% (inactive). The viability decrease (inhibition) in assay [10] is 33.7% (inactive); in assay [11], 1.9% (inactive). Besides, the result in assay [16], in assay [19] and in assay [17] was inactive. Also, the fold change is 0.947 (inactive) in assay [12] (setting [20]) and 0.662 in [12] (setting [21]). Further, the values for the cell count in assay [12] (setting [22]) and in [12] (setting [23]) were 8720 and 9220, respectively. Moreover, the z-score in assay [14] (setting [24]) was -0.166 (inactive); in assay [14] (setting [25]), 0.363.

In the case of `COc1cc(C(C)=O)ccc1OCCCN1CCC(c2noc3cc(F)ccc23)CC1`, the nuclear beta-catenin stimulation in [4] (at 10 µM) is 1.5% (inactive); in assay [4] (stimulation, at 2 µM) it was 0.5%. Moreover, in assay [5], the insulin secretion stimulation is 3.8% (inactive). Moreover, the viability decrease in assay [6] was 66.1% (active). Also, the tube area decrease in [7] was 16.7% (inactive). For the same compound, the GLP1 secretion stimulation in assay [8] is 6.5% (inactive). In addition, in assay [9], the inhibition of viability was 80.7% (active). Besides, the viability decrease (inhibition) in assay [10] is 100% (active); in assay [11] it was 33.5% (inactive). Also, the outcome in assay [19] was inactive. Besides, the fold change in assay [12] (setting [20]) is 0.893 (inactive) and 0.919 (inactive); in assay [12] (setting [21]), 0.354 and 0.917. For the same compound, the cell count in [12] (setting [22]) was 6850 and 7430; in assay [12] (setting [23]), 7670 and 8090. Besides, the z-score was -0.601 (inactive) and -0.433 (inactive) in assay [14] (setting [24]); 0.999 and 0.549 in assay [14] (setting [25]); -1.19 (inactive) in assay [15].
